MEX-5 binding – MEX-5 zinc finger RNA-binding disruptors – biochemical, C. elegans, fluorescence polarization, MLPCN library, primary screen; actives 0.38% (n = 300,000); activity score (negative = inhibition of binding), % at 10 µM; MEX-5/FITC-TCR2 RNA binding; hits give low values; Zinc finger protein mex-5 (Caenorhabditis elegans), Q9XUB2; AID 1832, 2009;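 active = inhibition past about -25% in most replicates, and total fluorescence under double the plate's negative control median, limit read from the data; inconclusive = replicates evenly split on the limit, or fluorescence at least double controls; inactive = too little inhibition in most replicates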;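 also: 0% = DMSO and -100% = 5 µM competing unlabeled TCR2 RNA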
Exocytosis inh – LAMP-1 surface exposure blockers, TALL-104 cells – cell-based, flow cytometry, MLPCN library, primary screen | TALL-104 LAMP-1 surface exposure; cells stimulated with thapsigargin and PMA | inhibition, % at 10 µM | actives 0.66% (n = 360,000);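 active = inhibition above about 55%, limit read from the data; inconclusive = no clear call, values can overlap the other calls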
GASC-1 inh – inhibitors of GASC-1 histone demethylase, primary screen, biochemical, fluorescence, DELFIA europium | inhibition, % at 2.35 µM | GST-JMJD2C(1-420) H3K9me3 demethylation | AID 2099, 2009 | Lysine-specific demethylase 4C (Homo sapiens), Q9H3R0 | actives 0.069% (n = 330,000);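 active = more than half of a compound's replicate wells show inhibition beyond 50%, single wells judged on their own value; inconclusive = some, but no more than half, of replicates pass 50% inhibition; inactive = no replicate passes 50% inhibition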;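 also: signal counts dimethyl H3K9 product captured on neutravidin plate; 0% = median of DMSO wells and 100% = 0.3 times that DMSO median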
Target sequence (Q9H3R0 1-420 limits assumed): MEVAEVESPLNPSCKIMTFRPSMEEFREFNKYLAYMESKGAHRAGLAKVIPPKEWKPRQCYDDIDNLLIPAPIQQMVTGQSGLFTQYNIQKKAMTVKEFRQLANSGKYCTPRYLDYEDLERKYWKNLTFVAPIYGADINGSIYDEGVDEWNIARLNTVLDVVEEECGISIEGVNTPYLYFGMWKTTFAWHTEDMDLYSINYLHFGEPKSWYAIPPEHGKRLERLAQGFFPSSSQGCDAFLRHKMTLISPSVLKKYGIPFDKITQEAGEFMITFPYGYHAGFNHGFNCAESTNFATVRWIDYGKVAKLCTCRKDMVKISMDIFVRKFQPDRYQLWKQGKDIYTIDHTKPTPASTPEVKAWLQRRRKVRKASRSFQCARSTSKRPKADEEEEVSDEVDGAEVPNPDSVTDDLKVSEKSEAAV
VLA-4 inh – inhibition in human VLA-4 binding assay, primary screen, VLA-4 allosteric modulator project, MLPCN library, flow cytometry, VLA-4 expressing cells; Integrin alpha-4 (Homo sapiens), P13612; ligand binding flow cytometry; inhibition, % (about 7 µM as worked out from the volumes in the protocol); actives 0.2% (n = 330,000); in the data active = inhibition above about 50%
V-ATPase pHluor – regulators of yeast V-ATPase proton pumping, primary screen, pHLuorin cytosolic pH fluorescence; S. cerevisiae; response, % at 10 µM; AID 504577, 2011; actives 0.37% (n = 350,000); in the data active = response mostly above about 7.3%, no sharp cut-off; inactive = mostly below about 5.4%; also: actives read high
m5-HT2A agonist – mouse Htr2a agonists via beta-arrestin recruitment, primary screen, cell-based, luminescence; 5-hydroxytryptamine receptor 2A (Mus musculus), P35363; CHO-K1 mHTR2A beta-arrestin complementation; percent of 30 µM serotonin response; activation, % at 7.6 µM; actives 0.66% (n = 360,000); AID 624169, 2012;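 active = activation above a run cutoff, the mean activation of all tested compounds plus 3 SD, cut at about 14% in these data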;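 also: 0% = plate median of compound wells and 100% = 30 µM serotonin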
The depositor's hits bear a star; u = inconclusive; x = no result shown. Hits are enriched below; roughly 2.2% of the tested compounds scored in any of these assays.

SMILES | MEX-5 binding | Exocytosis inh | GASC-1 inh | VLA-4 inh | V-ATPase pHluor | m5-HT2A agonist
COC(=O)C1=C(N)Oc2c(c(=O)oc3ccccc23)C1c1cccnc1 (configuration not stated) | 0.8 | -1.7 | -2.2 | 10.2 | 27.1* | -0.8
CCOc1ccc(-c2cc(C)[n+](CCc3ccc(OC)c(OC)c3)c(-c3ccc(OCC)cc3)c2)cc1 | 1.4 | 57.0* | -5.1 | 0.3 | -1.5 | 1.8
Cc1cc(/C=C2\C(=O)NC(=O)N(c3cccc(Br)c3)C2=O)c(C)n1C | -28.5* | -1.2 | -12.5 | -3.5 | -4.1 | 0.7
COc1cccc(N2C(=O)NC(=O)/C(=C/c3ccc([N+](=O)[O-])s3)C2=O)c1 | u | 13.7 | 4.1 | -27.2 | 111.5* | 1.6
C[CH2][Hg][S]c1ccccc1C(=O)O | x | 69.3* | x | 35.1 | 12.3 | 11.1
CNC1CCc2cc(OC)c(OC)c(OC)c2-c2ccc(SC)c(=O)cc21 (configuration not stated) | x | -2.5 | x | x | -2.3 | -1.1
COC(=O)C1=C(c2ccc(Cl)c(C(F)(F)F)c2)C[C@@H]2CC[C@H]1N2C(=O)N1CCC(C)CC1 | x | 5.8 | 3.9 | 7.3 | -4.0 | -8.3
COC(=O)C1=C(c2ccc(C(C)=O)cc2)C[C@@H]2CC[C@H]1N2C(=O)NCc1ccc2c(c1)OCO2 | x | 2.2 | 0.0 | -14.7 | -1.0 | -0.2
COc1cccc(N2C(=O)NC(=O)/C(=C/c3ccc4c(c3)Cc3ccccc3-4)C2=O)c1 | -42.8* | 13.3 | 46.4 | -2.3 | -1.5 | -5.0
O=c1[nH]c(=S)n(-c2ccc(Cl)cc2)c(O)c1C=Nc1ccc(N2CCOCC2)cc1 | -41.3* | 1.1 | -4.5 | 1.0 | 2.8 | 0.4
COC(=O)C1=C(c2ccc(OC)c(OC)c2)C[C@@H]2CC[C@H]1N2C(=O)NC(C)C | x | -12.4 | 5.9 | 0.0 | 0.8 | 4.5
O=C1NC(=O)N(Cc2ccccc2)C(=O)/C1=C/C=C/c1ccco1 | -0.4 | u | 57.6* | 17.8 | 11.9 | -3.4
CC(NS(C)(=O)=O)c1nnc2n1-c1ccc(Br)cc1C(c1ccccc1Cl)=NC2 (configuration not stated) | -1.7 | -0.4 | 3.2 | 5.8 | -0.2 | 4.2
COc1ccc(N2C(=O)NC(=O)/C(=C/c3ccc([N+](=O)[O-])s3)C2=O)cc1 | -11.6 | 36.2 | -14.6 | -31.7 | 100.5* | -0.8
Cc1cc(Cl)ccc1OC(C)C(=O)O (configuration not stated) | -1.6 | -3.8 | -4.6 | 44.6 | 0.2 | 14.8*
Cc1ccc(N2C(=O)NC(=O)/C(=C\c3ccc([N+](=O)[O-])o3)C2=O)cc1 | -67.8* | x | -16.0 | -11.0 | x | x
CC(=NCc1ccc2c(c1)OCO2)c1c(O)n(-c2ccccc2)c(=O)[nH]c1=O | -4.9 | 9.1 | 2.2 | 0.2 | 0.2 | -0.7
Cc1cccc(-n2c(O)c(C=NCCN3CCCCC3)c(=O)[nH]c2=O)c1 | -0.1 | -7.1 | 16.4 | -0.7 | -3.0 | -1.2
N#CC1=C(N)Oc2c(c(=O)oc3ccccc23)C1c1ccncc1 (configuration not stated) | x | 1.3 | x | 8.0 | -3.6 | 4.5
COc1ccccc1N1C(=O)NC(=O)/C(=C/c2ccc([N+](=O)[O-])s2)C1=O | -19.6 | x | 17.0 | 17.4 | 125.3* | x
O=C(Nc1ccccc1)c1c(O)[nH]c(=O)[nH]c1=O | -1.0 | 1.8 | 0.0 | 12.7 | -0.5 | 1.9
COc1ccc(CN2C(=O)NC(=O)/C(=C\c3ccco3)C2=O)cc1 | -46.4* | -0.9 | 10.7 | 13.2 | 4.2 | 1.7
CCCC1(CCO)C(=O)NC(=S)NC1=O | x | 1.1 | x | x | 3.6 | -1.1
CC(C)(C#CCCCCC#CC(C)(C)[N+](C)(C)C)[N+](C)(C)C | -1.2 | x | -7.8 | -1.5 | x | x
O=c1[nH]c(=O)n(C2CCCCC2)c(O)c1C=Nc1ccc(N2CCOCC2)cc1 | -0.1 | -0.8 | u | 14.1 | 0.4 | 1.9
SMILES | MEX-5 binding | Exocytosis inh | GASC-1 inh | VLA-4 inh | V-ATPase pHluor | m5-HT2A agonist
COc1c(C=C2C(=O)NC(=O)NC2=O)c(CCN(C)C(=O)c2ccccc2)cc2c1OCO2 | -0.2 | -0.1 | -3.1 | 8.5 | -3.2 | -2.2
O=c1[nH]c(=O)n(-c2ccc(Br)cc2)c(O)c1C=NCCN1CCCCC1 | -40.1* | 5.3 | -2.7 | 0.0 | 1.8 | -1.1
CC(C)n1c(O)c(C2c3cc(Cl)ccc3Oc3[nH]c(=O)n(C(C)C)c(=O)c32)c(=O)[nH]c1=O (configuration not stated) | -2.9 | 0.5 | -4.4 | x | 17.5* | -2.2
Cc1ccc(/C=C2/Sc3ccc(C(=O)N4CCC5(CC4)OCCO5)cc3NC2=O)cc1 | -29.3* | 0.3 | 2.7 | 5.0 | 0.0 | 7.6
CN1CCC(O)(c2ccccc2)C2CCCC21 (configuration not stated) | -0.9 | -4.5 | 22.4 | 40.5 | 3.1 | -3.2
CCc1nnc(NS(=O)(=O)c2ccc(N=Cc3c(O)n(-c4ccc(Cl)cc4)c(=O)[nH]c3=O)cc2)s1 | -27.9* | -1.9 | -20.0 | -0.7 | 1.2 | -2.2
COC(=O)C1=C(c2ccc(Cl)c(C(F)(F)F)c2)C[C@@H]2CC[C@H]1N2C(=O)NCc1ccc2c(c1)OCO2 | x | 76.1* | 12.1 | -2.2 | -7.0 | 1.8
CC1CN(c2ccccn2)C(C)CN1C(=O)C(O)(c1ccccc1)c1ccccc1 (configuration not stated) | x | -3.0 | x | x | 1.4 | -4.2
COc1ccc(N2C(=O)NC(=O)/C(=C\c3ccc([N+](=O)[O-])s3)C2=O)cc1 | -23.6 | 3.6 | 9.2 | -23.2 | 102.3* | 1.5
CC(C)S(=O)(=O)N1Cc2ccccc2-n2nncc2C1 | x | 1.2 | x | x | 0.3 | 1.0
Cc1cc(/C=C2\C(=O)NC(=O)N(Cc3ccccc3)C2=O)c(C)n1C1CC1 | -58.2* | -3.3 | 13.4 | 6.7 | 3.6 | -0.2
Cc1cc(/C=C2/C(=O)NC(=O)N(c3ccc(Br)cc3)C2=O)c(C)n1C | -11.2 | 5.2 | -1.1 | 7.5 | -5.9 | 3.9
CN1OC[C@@H]2CN[C@H](c3ccccc3Br)C[C@@H]21 | x | -3.6 | x | x | -0.4 | 1.0
COc1cc(/C=C2/C(=O)NC(=O)N(c3ccccc3)C2=O)ccc1O | 0.5 | -1.1 | 14.9 | -2.2 | 2.6 | 6.9
CCOc1ccc(-c2cc(C)[n+](CCO)c(-c3ccc(OCC)cc3)c2)cc1 | -0.2 | 1.1 | 5.5 | 1.4 | -0.6 | 7.6

Screens deposited in PubChem BioAssay by several laboratories.
